Experimental data: PubChem BioAssay (NCATS)
Records with an inconclusive call do not appear. Active and inactive are the calls of the source. Unless noted, the call rests on the fitted dose curve; in most records, active means well fitted curve in the direction sought with a large enough effect; inconclusive means small, poorly fitted or top-dose-only effect, or another doubt; inactive means no such curve, though single readings can be large; an effect the other way counts as inactive or inconclusive.

Assays:
[1] = qHTS assay for measurement of the activity of small molecule inhibitors on Zika virus induced Caspase-3 activity in human iPSC derived neural progenitor cells (hNPCs) (AID 1224857); further: nearly all actives have a fitted effect of over 65% in size
Outline: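 Human iPSC-derived neural progenitor cells pretreated 1 hr with compounds, then infected with Zika virus (2 FFU/cell) for 6 hours at 37 C. Caspase-3/7 measured by Caspase-Glo luminescence; % inhibition calculated from induction scaled to uninfected (0%) and infected (100%) wells.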

[2] = qHTS assay for measurement of the activity of small molecule inhibitors on Zika virus induced Caspase-3 activity in human astrocytoma cells (AID 1224859)
Outline: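 SNB-19 astrocytoma cells, 250/well, pretreated 1 h with compounds, then Zika virus at 2 FFU/cell for 6 h at 37 C; Caspase-Glo 3/7 luminescence after 30 min; percent inhibition normalised to uninfected and infected controls.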

[3] = P-glycoprotein substrates identified in KB-8-5-11 adenocarcinoma cell line, qHTS therapeutic library screen (AID 1346987); further: nearly all actives have a fitted effect of over 65% in size; further: potency means the concentration at half of the fitted maximal effect
Outline: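 KB-8-5-11, a colchicine-selected P-gp-overexpressing KB-3-1 subline, was grown without colchicine for the assay. Cells were seeded at 500 cells/well, dosed in concentration-response and incubated 72 h at 37 degree C, 5% CO2. Viability was read by CellTiter-Glo luminescence.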

[4] = qHTS of pediatric cancer cell lines to identify multiple opportunities for drug repurposing: Primary screen for A673 cells (AID 1347092); further: nearly all actives have a fitted effect of over 45% in size; further: potency means the concentration at half of the fitted maximal effect
Outline: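 A673 cells (500-1,000 cells/well) were treated 48 hours at 37 degrees C with compounds at 11-point (0.78 nM to 46 µM) or 8-point (0.59 nM to 46 µM) dilutions. Viability read by CellTiter-Glo luminescence; concentration-response curves fitted.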

[5] = qHTS of pediatric cancer cell lines to identify multiple opportunities for drug repurposing: Primary screen for BT-37 cells (AID 1347094); further: potency means the concentration at half of the fitted maximal effect
Outline: (§1)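 Cells plated at 500-1,000/well in growth medium, compounds added after 5 h. MIPE tested at 11 points (from 0.78 nM), NPC at 8 points (from 0.59 nM). CellTiter-Glo luminescence after 48 h; concentration-response curves from primary screen.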

[6] = qHTS of pediatric cancer cell lines to identify multiple opportunities for drug repurposing: Primary screen for Saos-2 cells (AID 1347097); further: nearly all actives have a fitted effect of over 40% in size; further: potency means the concentration at half of the fitted maximal effect
Outline: as §1

[7] = qHTS of pediatric cancer cell lines to identify multiple opportunities for drug repurposing: Primary screen for TC32 cells (AID 1347089); further: nearly all actives have a fitted effect of over 60% in size
Outline: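 TC32 cells, 500-1,000/well in growth medium, compound-treated 48 h at 37 °C; viability from CellTiter-Glo luminescence. Primary screen: MIPE 11-point (0.78 nM–46 µM final), NPC 8-point (0.59 nM–46 µM final); confirmatory at 11-point dilutions.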

[8] = qHTS of pediatric cancer cell lines to identify multiple opportunities for drug repurposing: Primary screen for SJ-GBM2 cells (AID 1347091); further: potency means the concentration at half of the fitted maximal effect
Outline: (§2)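 Eight- or eleven-point concentration series, 48 h treatment at 37 degrees C in growth media; readout CellTiter-Glo luminescence. Potency and efficacy were taken from the concentration-response curves.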

[9] = qHTS of pediatric cancer cell lines to identify multiple opportunities for drug repurposing: Primary screen for SK-N-MC cells (AID 1347093); further: potency means the concentration at half of the fitted maximal effect
Outline: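 Metabolically active cells were quantified by ATP-dependent luminescence (CellTiter-Glo, 15 min at room temperature) following 48 h treatment. Cells had been plated at 500-1,000 per well and settled for 5 h beforehand.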

[10] = qHTS profiling of the MIPE4 collection as inhibitors of Plasmodium falciparum (HB3) proliferation (AID 743347; call rule not given here); details: P. falciparum HB3 in erythrocytes, SYBR Green DNA, 72 h; at 28.5 µM (top of the series) unless noted
Outline: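 Erythrocytes infected with P. falciparum (0.3% parasitemia, 2.5% hematocrit) incubated with compounds 72 h at 37 C, 5% CO2. Lysis with saponin/Triton buffer containing SYBR Green I, overnight at room temperature in the dark; DNA fluorescence (485/535 nm) normalised to 0.29 uM artemisinin and DMSO.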

[11] = NS1 protein of Zika virus - qHTS assay to identify small molecule inhibitors in human HEK 293 cells (AID 1347053); further: nearly all actives have a fitted effect of over 55% in size
Outline: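 HEK 293; 20 h pre-culture, 37 C/5% CO2; cpd 1 h pre-infection; ZIKV MR766, MOI = 0.5, 24 h, 37 C; TR-FRET NS1 readout (two anti-NS1 Abs); norm. to no-virus vs infected.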

[12] = qHTS of pediatric cancer cell lines to identify multiple opportunities for drug repurposing: Primary screen for DAOY cells (AID 1347090); further: nearly all actives have a fitted effect of over 55% in size
Outline: as §2

[13] = qHTS of pediatric cancer cell lines to identify multiple opportunities for drug repurposing: Primary screen for NB-EBc1 cells (AID 1347095)
Outline: as §1

[14] = qHTS of pediatric cancer cell lines to identify multiple opportunities for drug repurposing: Primary screen for U-2 OS cells (AID 1347096); further: nearly all actives have a fitted effect of over 50% in size
Outline: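 Cells (500-1,000/well) in growth media were settled 5 h at 37 degrees C, then given compounds for 48 h. Viability was read as CellTiter-Glo luminescence. Primary runs used MIPE at 11 points (0.78 nM-46 µM) and NPC at 8 points (0.59 nM-46 µM); follow-ups used 11 points.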

CCCCCCCCCCCCCCCC[N+](C)(C)Cc1ccccc1
inactive: Potency [1] | outcome [2] | Potency [3]
active: Potency [4] 13.3 µM | Potency [5] 30.9 µM | Potency [6] 23.7 µM

O=C1NC2CCCCN2C12CCN(CCCN1c3ccccc3CCc3ccc(Cl)cc31)CC2 (centres undefined)
active: Potency [3] 16.4 µM | Potency [8] 23.7 µM | Potency [9] 16.8 µM | Potency [5] 30.9 µM | Potency [6] 23.7 µM
inactive: Potency [1] | outcome [2] | Potency [7]

CC(NCCC(c1ccccc1)c1ccccc1)c1ccccc1 (centres undefined)
3.07%: growth, % of control [10]
inactive: Potency [1] | outcome [2]
active: Potency [3] 16.4 µM | Potency [6] 26.6 µM

CCOc1ccccc1OCC1CNCCO1 (centres undefined)
inactive: Potency [1] | outcome [2] | Potency [11] | Potency [7] | Potency [12] | Potency [8] | Potency [4] | Potency [9] | Potency [5] | Potency [13] | Potency [14]

CCOC(=O)CN1CCCC1=O
inactive: Potency [1] | outcome [2] | Potency [11] | Potency [7] | Potency [12] | Potency [8] | Potency [4] | Potency [9] | Potency [5] | Potency [13] | Potency [14]

Cc1nc(C2CCCCC2)c(-c2ccc(S(N)(=O)=O)c(F)c2)o1
inactive: Potency [1] | outcome [2] | Potency [11] | Potency [7] | Potency [12] | Potency [8] | Potency [4] | Potency [9] | Potency [5] | Potency [13] | Potency [14]

CCOC(=O)C(=O)CCc1ccccc1
inactive: Potency [1] | outcome [2] | Potency [11] | Potency [7] | Potency [12] | Potency [8] | Potency [4] | Potency [9] | Potency [5] | Potency [13] | Potency [14] | Potency [6]

Cc1nc2n(c(=O)c1CCN1CCC(C(=O)c3ccc(F)cc3)CC1)CCS2
inactive: Potency [1] | outcome [2] | Potency [11] | Potency [7] | Potency [12] | Potency [8] | Potency [4] | Potency [9] | Potency [5] | Potency [13] | Potency [14] | Potency [6]

COc1cc(S(N)(=O)=O)cc(C(=O)O)c1OC
inactive: Potency [1] | outcome [2] | Potency [11] | Potency [7] | Potency [12] | Potency [8] | Potency [4] | Potency [9] | Potency [5] | Potency [13] | Potency [14] | Potency [6]

COCCc1ccccn1
inactive: Potency [1] | outcome [2] | Potency [11] | Potency [7] | Potency [12] | Potency [8] | Potency [4] | Potency [9] | Potency [5] | Potency [13] | Potency [14]

NS(=O)(=O)c1cc2c(cc1Cl)CN(C1CCCCC1)C2=O
inactive: Potency [1] | outcome [2] | Potency [11] | Potency [7] | Potency [12] | Potency [8] | Potency [4] | Potency [9] | Potency [5] | Potency [13] | Potency [14] | Potency [6]

C[C@H]1C[C@@H]2[C@H]([C@@H](O)C[C@@]3(C)[C@H]2CC[C@]3(O)C(=O)CO)[C@@]2(C)C=CC(=O)C=C12
inactive: Potency [1] | outcome [2] | Potency [11] | Potency [7] | Potency [12] | Potency [8] | Potency [4] | Potency [9] | Potency [5] | Potency [13] | Potency [14] | Potency [6]

COc1ccc2c(c1)CCCC2=O
inactive: Potency [1] | outcome [2] | Potency [11] | Potency [7] | Potency [12] | Potency [8] | Potency [4] | Potency [9] | Potency [5] | Potency [13] | Potency [14] | Potency [6]

N#CSCC(=O)O
inactive: Potency [1] | outcome [2] | Potency [11] | Potency [7] | Potency [12] | Potency [8] | Potency [4] | Potency [9] | Potency [5] | Potency [13] | Potency [14] | Potency [6]

COc1ccc2cc(C=O)ccc2c1
inactive: Potency [1] | outcome [2] | Potency [11] | Potency [7] | Potency [12] | Potency [8] | Potency [4] | Potency [9] | Potency [5] | Potency [13] | Potency [14]

Clc1ccc2c(c1)Nc1ccccc1S2
inactive: Potency [1] | outcome [2] | Potency [11] | Potency [7] | Potency [12] | Potency [8] | Potency [4] | Potency [9] | Potency [5] | Potency [13] | Potency [14] | Potency [6]

CN=C(N)NC(=O)Nc1c(C)cccc1C
inactive: Potency [1] | outcome [2] | Potency [11] | Potency [7] | Potency [12] | Potency [8] | Potency [4] | Potency [9] | Potency [5] | Potency [13] | Potency [14] | Potency [6]

Cc1cccc(C)c1NC(=O)c1ccc(N)cc1
inactive: Potency [1] | outcome [2] | Potency [11] | Potency [7] | Potency [12] | Potency [8] | Potency [4] | Potency [9] | Potency [5] | Potency [13] | Potency [14] | Potency [6]
